# TDP1 cell noCPT: qHTS for Inhibitors of human tyrosyl-DNA phosphodiesterase 1 (TDP1): qHTS in cells in absence of CPT. DT40 Tdp1-/- hTDP1 cells, no CPT, ATP luminescence, 48 h. Potency, µM (doses to about 46.2 µM), for the others: at the top dose activity change, negative = growth inhibition, usual class: inhibitors. 420,000 compounds, 15% hits. AID 686978, 2013; note: potency is the fitted concentration of half-maximal effect; % is set by controls: 0 for no effect and ±100 for the full control effect; nearly all actives have a fitted effect of over 55% in size
#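 Growth of hTDP1-complemented DT40 Tdp1-knockout cells is measured by ATP luminescence after at least 48 hr compound exposure at 37 °C, with DMSO substituting for the 20 nM CPT used in the parallel screen.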
# Chronic BCR inh: blocks chronic active B-cell receptor signaling. 340,000 compounds, 0.05% hits. ABC-DLBCL IkBa-CBG/CBR reporter, luminescence ratio, 4 h. Potency, µM (titrated, usually from 46.1 µM), for the others: top-dose activity change, negative = inhibition, usual class: inhibitors; active = well fitted inhibition curve with a large enough effect in the signal ratio, with a control signal flat, not every such curve was filed as active; inconclusive = small, poorly fitted or top-dose-only effect, or effect the other way, or a change in a side signal; the % refers to the signal ratio;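 note: potency is the fitted concentration of half-maximal effect; plate controls were basal doxycycline-induced cells for no effect and cells given 10 µM MG132 for full effect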
#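 Concentration-response series (up to 46 uM) were applied to TMD8 dual-reporter cells for 4 h at 37C with doxycycline. Green/red ratio, after filter-overlap correction, defined %Activity; red signal alone was normalised to basal cells and zero luminescence.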
# SW480 rerep: DNA re-replication induction in SW480 cells. 340,000 compounds, 1.8% hits. SW480 DNA re-replication, Hoechst DNA content imaging, 48 h. Potency, µM (highest dose often 46.1 µM), without a hit: at the highest dose re-replication activation, actives largely listed as activators. AID 624297; note: potency is the fitted concentration of half-maximal effect; % of control where 0% means no effect; nearly all actives have a fitted effect of over 55% in size
#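 Image-based read-out: total Hoechst fluorescence of nuclei (405 nm excitation, 500-530 nm emission), with hits raising the fraction of high-intensity nuclei. SW480 colon cells incubated 48 hr with compounds at 37 C.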
# MCF10A rerep: inducers of DNA re-replication in MCF 10A breast cells; MCF 10A DNA re-replication, Hoechst nuclear intensity, 48 h; Potency, µM (titrated, usually from 46.1 µM), for inactives: at the highest dose activity, positive = re-replication, hits mostly activators; 350,000 compounds, 2.9% hits; AID 624296; note: potency is the fitted concentration of half-maximal effect; % of control where 0% means no effect; nearly all actives have a fitted effect of over 50% in size
# DT40 TDP1 CPT: DT40-hTDP1 cell growth loss with CPT; 420,000 compounds, 12% hits; AID 686979; Potency, µM (titrated, usually from 46.2 µM), for inactives: at the top dose activity change, negative = growth inhibition, actives largely listed as inhibitors; chicken DT40 Tdp1-/-;hTDP1 cells + 20 nM CPT, ATP luminescence, 48 h; note: potency is the fitted concentration of half-maximal effect; % is set by controls: 0 for no effect and ±100 for the full control effect; nearly all actives have a fitted effect of over 55% in size
#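 Chicken DT40 Tdp1-/- cells stably complemented with human TDP1 were seeded at 400 cells/well in medium containing 20 nM camptothecin, exposed to pin-transferred compounds, and grown at 37 °C for at least 48 hr. Viability was read as ATP luminescence.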
# IL1B secr inh: inflammasome signaling inhibition, IL-1 beta readout; THP-1 LPS/ATP IL-1B secretion, AlphaLISA, 16 h; stronger effect = lower value; activity change, % at 57.5 µM; 360,000 compounds, 4.7% hits; AID 743279; in the data active = activity change below about -50%; inconclusive = mostly about -30% to -49%; note: % is set by controls: 0 for no effect and ±100 for the full control effect
#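 Secreted IL-1B measured by AlphaLISA bead assay after 16 h compound exposure of THP-1 cells; compounds (final up to 57.5 uM) added 1 h before LPS (250 ng/mL) and ATP (1.25 mM) stimulation; lower signal means less secretion.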
# The depositor's hits bear a star; u = inconclusive; x = not tested or not shown; [ ] = another dose, or the depositor's remark. A selection: hits, their analogues and other compounds. The true share with any hit is near 19%. Unless noted, calls come from the whole dose curve; as a rule, active = well fitted curve in the direction sought with a large enough effect; inconclusive = small, poorly fitted or top-dose-only effect, or another doubt; inactive = no such curve, though single readings can be large; an effect the other way counts as inactive or inconclusive.
SMILES,TDP1 cell noCPT,Chronic BCR inh,SW480 rerep,MCF10A rerep,DT40 TDP1 CPT,IL1B secr inh
CN(C)C(CNc1ncnc2sc3c(c12)CCCCC3)c1ccco1 (stereo not drawn),18.4µM*,18.6%,-4.0%,4.9%,u,-51.4*
O=C(COc1ccc(F)cc1)c1ccc2c(c1)CCCC2,u,x,1.1%,10.3µM*,u,0.0
CCCCOCCCNC(=O)C[C@@H]1C[C@@]2(C(=O)OC)CC(C)(C)CC=C2N(Cc2ccc3c(c2)OCO3)C1=O,20.6µM*,x,x,x,u,-10.9
O=C(NCC(=O)N1CCN(C(c2ccccc2)c2ccccc2)CC1)c1ccc(Br)o1,u,u,-9.3%,1.8%,u,-72.9*
Cc1cccc(C(=O)Nc2ccc(NC(=O)CN3CCOCC3)cc2)c1,-1.4%,2.0%,-5.5%,19.6%,-3.0%,-3.8
O=S1(=O)CC(N2CC=CC2)CN1Cc1cn(Cc2cccc(C(F)(F)F)c2)nn1 (stereo not drawn),-7.9%,x,x,x,-1.3%,6.7
O=C1CCCN2N=C(SCC(=O)Nc3ccc(OC(F)(F)F)cc3)SC2=N1,u,1.0%,-8.9%,-2.0%,-22.9%,44.6
O=C1NC(SCCCF)=N/C1=C/c1ccc(-n2cncn2)cc1,-14.1%,u,1.0%,u,8.3%,3.9
CCOC(=O)c1ccc(NC(=O)c2ccc3c(c2)C(=O)N(Cc2cccnc2)C3=O)cc1,-2.8%,-3.5%,-4.7%,-37.7%,-10.4%,2.6
N#Cc1cc2c(=O)n3ccccc3nc2n(-c2ccccc2Cl)c1=O,u,7.4%,4.61µM*,4.11µM*,7.31µM*,-3.3
CC(=O)N=c1scc(-c2ccccc2)n1-c1cccc(O)c1,16.4µM*,15.7%,-17.4%,1.9%,u,18.8
Cn1nnnc1Sc1ncnc2scc(-c3ccc(Cl)cc3)c12,x,u,14.9%,8.2%,x,x
CSc1cccc(NC(=O)CCCOc2cc(=O)n(C)c3ccccc23)c1,u,x,x,x,u,-19.3
N#Cc1ccc(/C=C2\C=Cc3ccccc32)cc1,-29.2%,x,x,x,-24.8%,x
CN(C)CCNC(=O)c1cccc2c(-c3ccc(F)c(F)c3)coc12,u,x,x,x,u,-21.1
Cc1cccc(-c2nc3ccccc3n3c(-c4ccccc4)c4c(=O)n(C)c(=O)n(C)c4c23)c1,2.4%,x,x,x,-6.4%,x
COc1ccc(NC(=O)Cn2nnc(C(=O)NCc3ccc4c(c3)OCO4)c2N)cc1,-11.5%,1.4%,-6.5%,7.4%,-4.2%,-5.0
COc1cc(OC)c(C(=O)OC(C)C(=O)Nc2cccc(C(F)(F)F)c2)cc1OC (stereo not drawn),u,-3.9%,-4.5%,2.3%,23.1µM*,9.5
CCOC(=O)[C@]12CCCC=C1N(CCC1=CCCCC1)C(=O)[C@H](CC(=O)NCc1ccccc1)C2,16.4µM*,x,x,x,u,-7.7
CCN(CC)C(=O)Cn1ncc2c([nH]c3ccc(C)cc32)c1=O,-3.3%,x,x,x,6.3%,x
CCN1C[C@@H]2[C@@H]3C(=O)N(Cc4ccccc4)C(=O)[C@@H]3[C@](Cc3ccccc3)(C1=O)N2C(=O)c1ccc(C)cc1,-20.5%,x,-4.9%,-31.5%,-3.9%,-18.0
O=C(CC(O)(CC(=O)OCc1ccccc1)C(=O)OCc1ccccc1)OCc1ccccc1,u,x,21.8%,18.4µM*,-11.3%,-54.9*
COc1ccc(OC)c(-c2cc(Cl)c3c(c2)CC(CNC(=O)C(C)N2CCOCC2)O3)c1 (stereo not drawn),u,x,x,x,-1.0%[9.04 µM],x
CCc1cccc2c(SC(C)C(=O)NCC3CCCO3)nc(-c3ccccc3)nc12 (stereo not drawn),u,2.0%,6.1%,u,u,3.3
COc1cccc(-c2cc(NCc3ccccc3OC)ncn2)c1,u,x,x,x,4.11µM*,x
SMILES,TDP1 cell noCPT,Chronic BCR inh,SW480 rerep,MCF10A rerep,DT40 TDP1 CPT,IL1B secr inh
Nc1ncnc2c1ncn2[C@@H]1O[C@H](C(=O)N[C@@H](CO)Cc2ccccc2)[C@@H](O)[C@H]1O,-11.5%,x,x,x,0.4%,0.0
O=C(c1ccc(Cl)cc1)c1ccc(OCC(O)CN2CCOCC2)cc1 (stereo not drawn),16.4µM*,6.0%,-4.9%,28.0%,23.1µM*,-3.8
Cc1c(C(=O)N(C)Cc2ccccc2)oc2ccc(S(=O)(=O)N3CCCC3)cc12,u,-11.7%,-7.7%,8.5%,-21.8%,12.8
COc1ccccc1NC(=O)Nc1nc(CC(=O)N2CCN(c3ccccc3F)CC2)cs1,18.4µM*,u,-429.0%,u,u,-22.7
CC1=NN(c2ccccc2)C(=O)C1N=Nc1ccc(N)cc1 (stereo not drawn),10.3µM*,u,1.2%,u,14.6µM*,0.0
Cc1ccccc1Cn1c2ccccc2c2cnn(CC(=O)NC3CCCCCC3)c(=O)c21,10.3µM*,x,x,x,11.6µM*,x
CC1(C(=O)NCCC#N)CCN1C(=O)CC(c1ccccc1)c1ccccc1 (stereo not drawn),u,x,x,x,-24.3%,-50.4*
COCCN(Cc1ccccc1)C(=O)C1CCN(C(=O)Nc2ccccc2)CC1,-1.5%,5.7%,-9.2%,2.1%,4.1%,-5.8
Cc1cc(C)cc(Nc2cc(C)nc3nc(-c4ccco4)nn23)c1,9.2µM*,x,x,x,16.4µM*,x
CCCNC(=O)c1ccc2c(=O)c(O)c(-c3ccsc3)[nH]c2c1,18.4µM*,u,-0.9%,-12.3%,u,97.1
CCOc1ccc(NC(=O)Cn2cc(C(=O)c3ccc(C)c(C)c3)c(=O)c3cc4c(cc32)OCCO4)cc1,-17.3%,x,x,x,-10.2%,x
COc1ccc(CCNC(=O)CSc2nnnn2C)cc1OC,-23.6%,u,2.0%,1.1%,-19.6%,-9.0
Cc1cc(C(=O)Nc2c(C)nn(Cc3ccccc3Cl)c2C)no1,-11.9%,2.2%,-2.2%,2.6%,-27.0%,41.9
Cc1ccc(S(=O)(=O)N(CC(=O)Nc2cccnc2)c2cccc(Br)c2)cc1,16.4µM*,7.6%,u,u,u,-3.9
Cc1ccc(C)c(C(=O)Nc2ccncc2)c1,-11.6%,-16.6%,-0.4%,u,4.3%,-2.8
CCOc1ccc(C(=O)c2cn(CC(=O)Nc3ccc(F)c(F)c3)c3cc4c(cc3c2=O)OCCO4)cc1,25.9µM*,x,x,x,u,x

# Screening results deposited in PubChem by National Center for Advancing Translational Sciences (NCATS).
